By inhibition is commonly meant the drop in the measured response relative to a control, in per cent.

Values without a mark were called inactive.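 The calls were made as follows: active = inhibition over a set limit, the all-compound mean plus 3 SD, in both replicate runs; inconclusive = over that limit in just one replicate run; inactive = at or under that limit in both runs.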

A short description of the assay: inhibitors of the yeast RAM network, pilot screen, dse1pr::URA3 reporter, 5-FOA selection (AID 869).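 Also: 0% = DMSO wells with no growth and 100% = 10 µM 1-NA-PP1 with full growth; RAM network block rescues cells from 5-FOA so hits raise OD615 growth.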 The settings on record: S. cerevisiae dse1pr::URA3 5-FOA growth, OD615, 2 d; at 10 µM; stronger effect = higher value; strain carries analog-sensitive mutant Cbk1 kinase.
As for `CC1CCCCC1NC(=O)c1ccc(CNc2c(N3CCCC3)c(=O)c2=O)cc1` (configuration not stated), the inhibition was 1.01%. The value for `Cc1ccc(-c2nc3cccnc3o2)cc1NC(=O)COc1ccc(Cl)cc1C` was 1.5%; that for `CCCCCn1c(=O)[nH]c2c(c1=O)CCC2` was -0.56%.

In the case of `CCN(c1ccccc1)c1cc(C)nc2nc(C)nn12`, the inhibition is 1.6%. The value for `COc1ccc(C(=O)c2cnc(C(C)C)n2C)cc1` was 1.88%; that for `O=C1C(C=NCc2ccco2)=C(O)c2ccccc21` was 0.74%; that for `C=CCn1cc(C(=O)NCCCOC)c(=O)c2cc(S(=O)(=O)N3CCC(C)CC3)ccc21` was 1.56%. On to `NC(=O)c1oc2ccccc2c1NC(=O)CCc1ccccc1`, for which the inhibition was 0.36%. The figure for `CCCSc1nc2c(c(=O)n1CC)SC(C)C2` (configuration not stated) is 1.4%; for `CCOC(=O)Cn1c(=O)oc2cc(S(=O)(=O)Nc3ccc(F)cc3)ccc21` it is 1.07%; for `COc1ccc(CCNC(=O)CSc2nnnn2-c2ccccc2)cc1` it is 1.33%.

For the molecule `CCn1cc(C2=NC(C(C)C)CO2)c2ccccc21` (configuration not stated), the inhibition is 1.54%. The figure for `O=C(Cn1cnc2c(cnn2-c2ccccc2)c1=O)N1CCOCC1` is 0.17%; for `COc1ccc(N(CC(=O)Nc2ccc3c(c2)OCCO3)S(=O)(=O)c2c(C)nn(C)c2C)cc1` it is 0.73%.

On to `COC(=O)C1=C(C)N(C)C(C)=C(C(=O)OC)C1c1ccsc1`, for which the inhibition is 1.99%.

For the molecule `O=c1c2c3c(sc2nc2n1CCCCC2)CCCC3`, the inhibition was 0.635%. The figure for `CCN=C(NCC)SC1CC(=O)N(c2cccc(OC)c2)C1=O` (configuration not stated) is 0.04%.

For the origin of these results see PubChem BioAssay.
